Among the data in the OligoGym collection are sensor-assay potency score (higher = more potent) values, retold here.
Also: reference of the scale not given here.

The target in one assay is ADCYAP1. Nature of the assay: pooled miR-30 sensor sort-seq; sequence = guide strand. As to conditions: shRNA.
For the sequence TATCCCATAGACCAGCAGGGCC, the sensor-assay potency score (higher = more potent) was -1.32. As to TCTTCCTCTGGCCTGATCCCGG, the sensor-assay potency score (higher = more potent) is -1.48. Same read-out and setting: for TAACCCTTTGTTTATACCTCTT the value was -0.602; for TAGCGGCTGTAGCTGTCCGTGA, -1.1. The same measure, in the same setting: in the case of TTGACAGCCATTTGTTTCCGGT it was -0.424. TTATCCCATAGACCAGCAGGGC displayed a sensor-assay potency score (higher = more potent) of -1.43. Still for that read-out and setting: for TGGGCGACATCTCTTCTCCCGG the value was -1.69. In turn, TGTCCGTGAAGATCCCGTCCGA yielded a sensor-assay potency score (higher = more potent) of -0.344.

Turning to ATTTGTTTCCGGTAGCGGCTGT, the sensor-assay potency score (higher = more potent) was -0.122.

The sequence TTAACCCTTTGTTTATACCTCT returned a sensor-assay potency score (higher = more potent) of -0.397. The same measure, in the same setting: for TTGTTTATACCTCTTCCCTAGG the value was -0.956.

TTCCGGTAGCGGCTGTAGCTGT: the sensor-assay potency score (higher = more potent) is -1.35. TTCCTCTGGCCTGATCCCGGGG showed a sensor-assay potency score (higher = more potent) of -1.18. Same read-out and setting: in the case of TTGTTTCCGGTAGCGGCTGTAG it was -0.993; in that of TTTGTTTATACCTCTTCCCTAG, 0.232; in that of TTGGATAGAACACACGAGCGAT, -0.826. Same read-out and setting: in the case of TCCGTGAAGATCCCGTCCGAGT it was -1.83; in that of TGCTGTGCATGATTATCCCATA, -1.74. Sequence TTACATAAATACATGTTTGGAT gave a sensor-assay potency score (higher = more potent) of -0.0777.

Turning to TACGCCTCTTCCTCTGGCCTGA, the sensor-assay potency score (higher = more potent) is -1.02. As for TGTTTGGATAGAACACACGAGC, the sensor-assay potency score (higher = more potent) was -1.09.

The next assay deals with ADC. The assay is described as above. Particulars: shRNA.
Consider TGACACTCCAAACTTTAGGCTC, for which the sensor-assay potency score (higher = more potent) was -0.511. On the same count and under the same terms, in the case of ATGTTGTCAAAGACCAGCCAGT it was -1.56.

TTGTCAAACAGGACTGAGTTGA displayed a sensor-assay potency score (higher = more potent) of -0.112. For the sequence TACACGATGGTCTTGGAGGTGG, the sensor-assay potency score (higher = more potent) is -0.24. The same measure, in the same setting: for TTGATCACGGAAGCAATCTCTT the value was -0.838; for TTCAGTGACACTCCAAACTTTA, -0.979; for TTTTCAAGCAGGTGTCTGCAGG, -0.788.

Regarding TTCTGCAGCCATCAGCTGCCTT, the sensor-assay potency score (higher = more potent) is -1.15. On the same count and under the same terms, for TTTCAGTGACACTCCAAACTTT the value was -0.644; for TTCTTCTGCAGGATGGGGGTAG, -0.285; for TTGCATACTTGAACTACAGCGA, 0.563.

TGGTCTTGGAGGTGGAACCATT displayed a sensor-assay potency score (higher = more potent) of -1.77.

A further assay addresses ADD2. The description is as above. As to conditions: shRNA.
Turning to TTGTCTCTGCCTCCTTCGCTGG, the sensor-assay potency score (higher = more potent) is -1.43.

In the case of TTTGGTATCCTCGTCTCCCTTG, the sensor-assay potency score (higher = more potent) is -0.18. Same read-out and setting: for TCTTATAGCTCTTCCATCCATC the value was -0.635; for TAGAGGTATCAACATCCGTGTC, -1.2. On the same count and under the same terms, for TGACTTCACATCTTGTCGGTTT the value was -0.214. TTGACCTCTGATTTAGTCTGAG yielded a sensor-assay potency score (higher = more potent) of 0.252. TATAGCTCTTCCATCCATCATT: the sensor-assay potency score (higher = more potent) is -1.04.
